SK-BR-3 tox 24h = SK-BR-3 proliferation inhibitors | 41,000 tested, 0.47% active | viability, % at 10 µM | AID 847 | SK-BR-3 viability, CellTiter-Glo ATP luminescence, 24 h; hits give low values;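 active means viability at or below the median of all test compounds minus 3 SD, in both replicates if run twice, cut at about 45% in these data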;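 further: 100% = median untreated cell wells and 0% = median positive control drug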
DUSP1 inh = human dual specificity phosphatase 1 inhibition. 65,000 tested, 0.15% active. inhibition, %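 (compounds tested at a single concentration somewhere between 10 and 100 µM)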. P28562. recombinant MKP-1, OMFP hydrolysis fluorescence;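 active means inhibition above about 50%, limit read from the data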;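 further: 0% = DMSO max control wells and 100% = wells with enzyme stopped by NaOH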
Cdc25B block = human M-phase inducer phosphatase 2 inhibition; P30305; recombinant Cdc25B, OMFP fluorescence Ex485/Em525; inhibition, %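 (compounds tested at 10 µM final in the well)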; 65,000 tested, 0.1% active; in the data active means inhibition above about 50%
ROCK2 inh = ROCK2 (human) kinase inhibition; inhibition, % at 6 µM; O75116; 60,000 tested, 0.35% active; purified ROCK2, Kinase-Glo ATP depletion luminescence;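 active means inhibition above the screen-wide mean inhibition plus 3 SD, cut at about 18% in these data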;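 further: plate controls were DMSO wells for no effect and Y-27632 control wells after no-enzyme background subtraction for full effect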
Target sequence (O75116 whole entry, looked up): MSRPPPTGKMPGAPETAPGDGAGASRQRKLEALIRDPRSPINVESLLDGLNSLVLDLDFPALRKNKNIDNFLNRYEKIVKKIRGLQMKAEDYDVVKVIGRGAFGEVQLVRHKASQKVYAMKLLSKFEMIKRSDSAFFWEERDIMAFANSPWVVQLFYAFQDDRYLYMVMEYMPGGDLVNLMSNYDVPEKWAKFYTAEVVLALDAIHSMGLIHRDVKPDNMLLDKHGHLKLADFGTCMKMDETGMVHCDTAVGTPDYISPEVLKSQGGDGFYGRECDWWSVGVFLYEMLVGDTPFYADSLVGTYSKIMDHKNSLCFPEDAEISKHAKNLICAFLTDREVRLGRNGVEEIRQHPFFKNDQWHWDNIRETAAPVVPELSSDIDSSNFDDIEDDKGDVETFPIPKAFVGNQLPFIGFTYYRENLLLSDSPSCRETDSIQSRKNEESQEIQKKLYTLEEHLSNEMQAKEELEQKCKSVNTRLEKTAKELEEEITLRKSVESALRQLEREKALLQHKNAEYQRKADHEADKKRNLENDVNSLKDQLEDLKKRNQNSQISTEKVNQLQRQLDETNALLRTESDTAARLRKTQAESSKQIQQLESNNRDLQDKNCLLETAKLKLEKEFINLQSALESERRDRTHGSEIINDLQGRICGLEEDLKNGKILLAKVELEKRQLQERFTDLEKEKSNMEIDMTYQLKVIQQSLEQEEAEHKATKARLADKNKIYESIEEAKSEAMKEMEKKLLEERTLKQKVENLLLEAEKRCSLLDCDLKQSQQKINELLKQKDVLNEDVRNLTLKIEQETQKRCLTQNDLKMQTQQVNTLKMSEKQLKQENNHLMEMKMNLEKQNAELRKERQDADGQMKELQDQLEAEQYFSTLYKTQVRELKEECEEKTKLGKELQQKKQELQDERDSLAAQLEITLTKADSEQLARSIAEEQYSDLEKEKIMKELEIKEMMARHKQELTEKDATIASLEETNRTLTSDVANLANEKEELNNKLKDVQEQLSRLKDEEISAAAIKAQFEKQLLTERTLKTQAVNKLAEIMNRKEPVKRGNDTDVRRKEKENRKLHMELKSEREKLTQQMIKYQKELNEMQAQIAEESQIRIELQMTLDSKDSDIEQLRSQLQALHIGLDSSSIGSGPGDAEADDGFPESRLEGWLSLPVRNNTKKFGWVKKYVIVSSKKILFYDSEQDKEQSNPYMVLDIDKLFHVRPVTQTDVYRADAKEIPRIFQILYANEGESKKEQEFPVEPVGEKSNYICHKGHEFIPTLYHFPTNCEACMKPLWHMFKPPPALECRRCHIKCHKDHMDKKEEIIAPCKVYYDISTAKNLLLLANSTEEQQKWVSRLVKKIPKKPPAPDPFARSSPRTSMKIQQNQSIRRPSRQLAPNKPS
PKA kinase inh = blocks human protein kinase A activity | P17612 | PKA Kemptide phosphorylation, Kinase-Glo ATP luminescence | inhibition, % at 6 µM | 65,000 tested, 0.1% active | AID 524;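 active means inhibition above the screen-wide mean inhibition plus 3 SD, cut at about 21% in these data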
Hsp90 inh = displaces geldanamycin probe from tumor Hsp90; inhibition, % at 30 µM; NCI-N417 lysate Hsp90, Cy3B-geldanamycin FP displacement; 64,000 tested, 0.35% active; AID 429; P07900;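 active means inhibition above 50%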;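 further: 0% = tracer plus lysate wells and 100% = tracer alone without lysate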
* marks the source's active call; other numbers are inactive results; i = inactive; / = not tested or not shown. Most compounds without a hit are left out; they make up all but 0.99% or so of the library.

SMILES	SK-BR-3 tox 24h	DUSP1 inh	Cdc25B block	ROCK2 inh	PKA kinase inh	Hsp90 inh
CC(C)(C)NCC(O)COc1cccc2c1C[C@H](O)[C@H](O)C2 (stereo not given in full)	102.8	-15.6	100.2*	2.7	-1.8	-0.4
CSc1nc(N)c2ncn([C@@H]3O[C@H](COP(=O)(O)OP(=O)(O)O)[C@H](O)C3O)c2n1 (stereo not given in full)	/	/	/	/	/	-1.8
CCn1c(SCC(=O)Nc2nc3ccc(OC)cc3s2)nc2c1c(=O)n(C)c(=O)n2C	67.0	50.0*	2.2	5.0	-4.3	-2.2
Cc1cc2oc3c(c(=O)c2cc1C)C(c1cccc(Br)c1)N(Cc1ccco1)C3=O (stereo not given)	41.7*	16.4	4.8	-7.9	-3.2	2.5
CCNC(=O)[C@@H]1CCCN1C(=O)[C@H](CCCN=C(N)N)NC(=O)[C@H](CC(C)C)NC(=O)[C@@H](CC(C)C)NC(=O)[C@H](Cc1ccc(O)cc1)NC(=O)[C@H](CO)NC(=O)[C@H](Cc1c[nH]c2ccccc12)NC(=O)[C@H](Cc1cnc[nH]1)NC(=O)[C@@H]1CCC(=O)N1	80.9	-4.4	-9.1	/	/	/
N=c1ccn2c(n1)OC1[C@@H](O)[C@@H](CO)O[C@H]12 (stereo not given in full)	/	/	/	/	/	-3.6
Cc1cc(C(=O)Nc2ccccn2)no1	106.9	-1.0	-10.6	-8.5	-1.7	-5.4
Cc1nnc(SCCn2c(N3CC(C)CC(C)C3)nc3c2c(=O)n(C)c(=O)n3C)s1 (stereo not given)	97.2	21.6	0.8	-1.4	-6.3	68.2*
O=C(Cc1ccc(Cl)cc1)Nc1ccc2oc(-c3ccncc3)nc2c1	33.6*	6.8	-3.7	14.6	15.1	-5.0
N#Cc1c(-c2ccccc2)no[n+]1[O-]	/	/	/	/	/	11.0
Cc1cc(NC(=O)CSc2nc(-c3ccccc3)cs2)no1	83.4	-2.0	-9.6	18.3*	12.4	-3.6
CC(C)C1C2CCC(C2)C1N (stereo not given)	/	/	/	/	/	-2.5
OC[C@H]1O[C@@H](n2cnc3c(Nc4ccccc4)ncnc32)C(O)[C@H]1O (stereo not given in full)	/	/	/	/	/	1.5
O=C(Oc1ccc2ccccc2c1)c1ccco1	/	-8.0	2.9	8.5	5.4	-0.8
CC1(C)NC(=O)N(CC(O)CN2C(=O)NC(C)(C)C2=O)C1=O	42.9*	-22.7	-13.6	-1.1	-1.1	-2.5
Clc1cccc(-c2nnc(-c3ccccc3)o2)c1	18.3*	-4.3	-7.7	-4.7	-8.1	-4.6
Cc1ccc(S(=O)(=O)NCCSc2nnnn2-c2cc(C)ccc2C)cc1	96.1	-3.0	-30.6	5.6	10.8	-2.2
O=C(O)c1cc(NCc2ccc3c(c2)OCO3)ccc1N1CCOCC1	85.5	4.5	8.7	50.6*	7.2	1.4
Cc1ccc(-c2noc(C3CCCN(C(=O)c4ccc(F)cc4F)C3)n2)cc1 (stereo not given)	42.0*	-6.5	-4.6	-1.9	-3.3	-0.3
O=C(Nc1cccc(NS(=O)(=O)c2ccc(S(=O)(=O)NC3CC3)cc2)c1)c1ccccn1	82.9	27.1	2.5	6.8	11.3	-1.2
COc1ccc(Cl)cc1NC(=O)CCN1CCN(c2ccccc2C)CC1	/	5.5	-5.0	/	10.6	1.8
CC(N)(Cc1ccc(O)c(O)c1)C(=O)O (stereo not given)	/	/	/	/	/	54.4*
Oc1ccc(-c2nc(-c3ccc(F)cc3)c(-c3ccncc3)[nH]2)cc1	/	/	/	/	/	-0.2
O=C(O)CCc1cc(I)c(Oc2ccc(O)c(I)c2)c(I)c1	119.0	15.3	-5.6	9.9	6.5	0.2
O=C(c1cccn2c(=O)c3ccc(Cl)cc3nc12)N1CCN(Cc2ccc3c(c2)OCO3)CC1	/	64.1*	-6.0	/	10.2	2.4
SMILES	SK-BR-3 tox 24h	DUSP1 inh	Cdc25B block	ROCK2 inh	PKA kinase inh	Hsp90 inh
COc1ccccc1NS(=O)(=O)c1ccc(OC)c(OC)c1	28.6*	-24.0	-3.2	-0.7	1.1	3.4
COc1ccccc1NS(=O)(=O)c1ccc(NC(C)=O)cc1	106.3	-0.2	-5.5	6.0	5.8	-0.6
O=C(NC1CC1)c1c[nH]c2ccc(S(=O)(=O)Nc3cccc(C(F)(F)F)c3)cc2c1=O	/	52.5*	0.2	-3.6	-2.8	-1.6
CCCc1cc(-c2[nH]ncc2-c2ccc(C(=O)OCC)o2)c(O)cc1O	/	25.8	-8.2	5.9	8.6	41.2
CC1=CC(C#N)(C#N)C(C#N)(C#N)C(c2ccccc2)N1 (stereo not given)	97.1	-6.7	-3.8	-1.3	0.6	51.1*
NC(N)=[N+]1CCc2ccccc2C1	/	/	/	/	/	0.7
Nc1ncnc2c1nc(Sc1ccc(Cl)cc1)n2C1OC2COP(=O)(O)O[C@@H]2[C@@H]1O (stereo not given in full)	/	/	/	/	/	2.6
CCOc1ccc(N2C(=O)CC(NCc3ccc(F)cc3)C2=O)cc1 (stereo not given)	87.7	-6.2	-3.8	1.1	4.7	-1.0
NC(=O)C1(N2CCCCC2)CCN(C(=O)c2ccc(-n3cnnn3)cc2)CC1	42.0*	8.1	-4.3	4.6	8.6	-3.5
O=C(c1sc2ccccc2c1Cl)N(Cc1ccco1)C1CCS(=O)(=O)C1 (stereo not given)	87.1	-14.8	4.3	-5.7	2.5	54.3*
COc1cc(NCCC(=O)O)c2ncccc2c1	/	/	/	/	/	0.5
CC1CN(CC(=O)N2CCc3[nH]c4ccccc4c3C2)CC(C)O1 (stereo not given)	74.4	-18.2	-10.7	5.6	3.1	-3.6
NC(=O)c1oc2ccccc2c1NC(=O)c1ccco1	/	8.5	3.0	5.2	0.4	-1.6
CC1CC(C)CN(CC(=O)N2CCc3[nH]c4ccccc4c3C2)C1 (stereo not given)	42.9*	-10.0	-4.0	0.4	-2.6	-5.2
COc1cccc(N2CCN(c3ncnc4c3[nH]c3ccc(F)cc34)CC2C)c1 (stereo not given)	5.7*	-1.5	24.2	6.6	5.8	-1.0
COc1ccc(-c2nnc3n2N=C(c2ccccc2)CS3)cc1OC	24.0*	-17.7	-20.2	4.0	8.4	-5.0
NCC(O)C1CCCCCCC1 (stereo not given)	/	/	/	/	/	-0.5
COC(=O)c1[nH]c2ccc(C)cc2c1NS(=O)(=O)c1ccc(F)cc1	37.9*	9.2	-8.5	-3.5	-5.4	-5.2
CS(=O)(=O)N(CCc1ccccc1)CC(N)=O	92.8	2.2	0.8	9.8	10.0	-1.6
CCCCOc1ccc(C(=O)NCC(=O)NCC(=O)OCC)cc1	94.6	-25.3	90.9*	4.6	2.6	-0.4
N.N.O=C(O)C1(C(=O)O)CCC1.[Pt+2]	/	/	/	/	/	i
CC(CCc1ccc(O)cc1)NCCc1ccc(O)c(O)c1 (stereo not given)	/	/	/	/	/	60.6*
COc1ccccc1NC(=O)C1=C(C)NC(=O)NC1c1cccc(OC)c1OC (stereo not given)	87.5	7.7	-4.1	-1.2	-9.1	-3.1
O=S(=O)(c1ccc2c(c1)C(=NO)c1cc(S(=O)(=O)N3CCCCC3)ccc1-2)N1CCCCC1	3.5*	27.6	6.1	2.4	-0.1	-6.0
CC12CC(NC(=O)N1c1ccc(C(=O)N3CCN(c4ccc(F)cc4)CC3)cc1)c1ccccc1O2 (stereo not given)	91.1	53.2*	8.1	2.2	2.5	0.5
CC(C)NC(=O)c1ccccc1NC(=O)CCS(=O)(=O)Cc1ccccc1	121.2	-0.8	-7.3	4.6	10.5	-1.3
O=C(Cn1cnc2ccccc2c1=O)Nc1ccc2c(c1)OCCO2	/	24.7	0.0	-3.3	-3.7	2.1
Cc1cc(C(=O)CN2C(=O)NC3(CCCCC3)C2=O)c(C)n1Cc1ccc2c(c1)OCO2	/	22.5	2.2	22.5*	10.7	-4.1
COc1ccc(N2CCN(c3nc4c(c(=O)[nH]c(=O)n4C)n3CCCc3ccccc3)CC2)cc1	97.9	-13.7	4.8	3.0	6.2	-2.2
Cc1cnc(NC(=O)c2c(O)c3cccc4c3n(c2=O)CCC4)s1	106.9	-2.6	6.5	5.1	11.4	-0.3

Source: PubChem (several laboratories)
